Reference: PubChem BioAssay (NCATS)
Records with an inconclusive call do not appear. A number with no mark means an inactive call. Active and inactive are the calls of the source. The call rests on the fitted dose curve; in most records, active means well fitted inhibition curve with a large enough effect; inconclusive means small, poorly fitted or top-dose-only effect, or effect the other way; inactive means flat fitted curve, though single readings scatter.

Molecular target: ATP-dependent 6-phosphofructokinase (Trypanosoma brucei brucei) (UniProt O15648)
Assay: qHTS Assay to Find Inhibitors of T. brucei phosphofructokinase: hit validation (AID 492961)
Conditions: T. brucei PFK, ADP-Glo luminescence; series mostly up to 51.4 µM; activity change, negative = inhibition: at the top concentration
In short: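 Luminescence from ADP-Glo reports ADP generated as T. brucei PFK (1.25 nM) phosphorylates 0.5 mM fructose-6-phosphate using 0.1 mM ATP. Reactions ran 45 min at room temperature, pH 8.0.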
On the % scale 0 is the no-effect control and ±100 the full control effect; potency means the concentration at half of the fitted maximal effect.

ATP-dependent 6-phosphofructokinase (Trypanosoma brucei brucei), sequence (O15648 whole entry, looked up): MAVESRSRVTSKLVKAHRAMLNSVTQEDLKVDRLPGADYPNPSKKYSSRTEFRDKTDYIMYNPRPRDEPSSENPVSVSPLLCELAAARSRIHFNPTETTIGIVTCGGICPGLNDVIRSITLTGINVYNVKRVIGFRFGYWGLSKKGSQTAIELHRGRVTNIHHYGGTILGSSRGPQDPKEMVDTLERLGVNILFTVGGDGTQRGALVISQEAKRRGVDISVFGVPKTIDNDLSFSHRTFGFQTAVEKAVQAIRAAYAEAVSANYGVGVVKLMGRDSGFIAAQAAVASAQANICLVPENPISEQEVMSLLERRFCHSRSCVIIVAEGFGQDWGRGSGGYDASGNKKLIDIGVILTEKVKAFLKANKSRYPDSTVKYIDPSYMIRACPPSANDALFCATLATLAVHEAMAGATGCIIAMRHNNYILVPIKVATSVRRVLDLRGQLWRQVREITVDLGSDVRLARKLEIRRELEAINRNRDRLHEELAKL

Row | SMILES | activity change, negative = inhibition | Potency
1 | S=C=S | 7.14% | 
2 | CCOP(=O)(OCC)O/C(=C/Cl)c1ccc(Cl)cc1Cl | -8.65% | 
3 | O=[N+]([O-])c1cc(I)c(O)c(I)c1 | -24.3% | 
4 | O=C1CN(O)C(c2ccccc2)=c2cc(Cl)ccc2=N1 | -9.27% | 
5 | CC(=O)O[C@H]1CC[C@H]2[C@@H]3CCC4=CC(=O)CCC4=C3C=C[C@]12C | -2.14% | 
6 | CCC(C)(S(=O)(=O)CC)S(=O)(=O)CC | -3.64% | 
7 | O=C(NCNC(=O)NC1C(=O)NC(=O)N1CO)NC1C(=O)NC(=O)N1CO (centres undefined) | -7.7% | 
8 | C[C@@H](Cc1ccccc1)NCCC(c1ccccc1)c1ccccc1 | 4.19% [at 24.3 µM] | 
9 | CCON=O | 0.956% | 
10 | [O]=[Cd] | 0.328% | 
11 | ClCC1CO1 (centres undefined) | 0.95% | 
12 | Clc1ccccc1Cl | 0% | 
13 | CN1[C@@H]2CC[C@H]1CC(OC1c3ccccc3CCc3ccccc31)C2 (some centres undefined) | -11% [at 24.3 µM] | 
14 | ClC(Cl)(Cl)Cl | 1.38% | 
15 | O=C(CCl)c1ccc(Oc2ccc(C(=O)CCl)cc2)cc1 | -6.06% | 
16 | O=[N+]([O-])C(Br)(CO)CO |  | 8.91 µM (active)
17 | C[C@H]1CCC[C@H](O)CCCCCc2cc(O)cc(O)c2C(=O)O1 | -5.73% | 
18 | CC(=O)OC1CN2CCC1CC2 (centres undefined) | 0% | 
19 | N#CN | -2.94% | 
20 | CCNC(C)Cc1cccc(C(F)(F)F)c1 (centres undefined) | 4.6% | 

Row | SMILES | activity change, negative = inhibition | Potency
21 | CC1CCC(C(C)C)C(OC(=O)c2ccccc2N)C1 (centres undefined) | -0.4% | 
22 | CNC(=O)Oc1ccccc1C(=O)Nc1ccccc1 | -7.17% | 
23 | C=CCN1CC[C@]23c4c5ccc(O)c4O[C@H]2[C@@H](O)C=C[C@H]3[C@H]1C5 | -0.88% | 
24 | CCC1(c2ccccc2)C(=O)NC(=O)N(C)C1=O (centres undefined) | -2.32% | 
25 | CC(C)(C)c1cc(O)ccc1O | -17.4% | 
26 | S=C(S)N1CCNCC1 | -4.43% | 
27 | C[N+]1(C)CCCCC1COC(=O)C(O)(c1ccccc1)c1ccccc1 (centres undefined) | 0.458% | 
28 | N#CC1(N2CCCCC2)CCCCC1 | 9.89% | 
29 | C/C(=C\c1csc(C)n1)[C@@H]1C[C@@H]2O[C@]2(C)CCC[C@H](C)[C@H](O)[C@@H](C)C(=O)C(C)(C)[C@@H](O)CC(=O)O1 | -12.4% | 
30 | C=CCN=C=S | 1.02% | 
31 | c1csc(C2(N3CCCCC3)CCCCC2)c1 | -8.28% | 
32 | c1ccc(C2(N3CCCC3)CCCCC2)cc1 | 3.29% | 
33 | CC(=O)OO | -2.08% | 
34 | Clc1ccc(Cl)cc1 | 0.994% | 
35 | CC(C)Nc1ccc(Nc2ccccc2)cc1 | -18.4% | 
36 | C[CH2][Hg][S]c1ccccc1C(=O)O |  | 14.1 µM (active)
37 | O=C1CN=C(c2ccccc2)c2cc(Cl)ccc2N1CC1CC1 | 0% | 
38 | O=c1[nH]c(=O)n(Cl)c(=O)n1Cl | 3.51% | 
39 | O=CC=O | -6.14% | 
